EBV LMP1 NFkB: Epstein-Barr LMP1 NF-kappaB reporter inhibition. LMP1-induced NF-kappaB luciferase reporter cells, luminescence. inhibition, % at 12.5 µM. AID 504558. 350,000 tested, 0.69% active; in the data active = inhibition above about 41%;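 also: 0% = neutral control wells and 100% = reference inhibitor control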
KKLEB tox: counter-screen for CF NF-kB inhibitors: cytotoxicity. AID 602141. activity change (cytotoxicity), % at 5 µM. KKLEB CF airway cells viability, ATPlite luminescence, overnight; stronger effect = lower value; cells stimulated with P. aeruginosa culture filtrate. 360,000 tested, 0.36% active;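 active = corrected activity change at or below -50% at 5 µM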
HIF-2a block: blocks HIF-2a reporter activity; 786-0 RCC cells HIF-2a reporter, luciferase luminescence, overnight; 360,000 tested, 0.72% active; inhibition, % at 18.8 µM;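 active = inhibition of the luminescence signal of 40% or more relative to plate controls, in a single-dose primary screen at 18.75 µM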
CF NFkB inh: blocks PAF-induced NF-kB reporter in cystic fibrosis cells; 360,000 tested, 0.86% active; inhibition, % at 5 µM; KKLEB NF-kB-GFP reporter, GFP fluorescence overnight;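 active = at least 50% inhibition at 5 µM, scaled per plate between neutral and stimulator controls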;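 also: PAF is a Pseudomonas aeruginosa culture filtrate used as stimulus; plate controls were PAF-stimulated DMSO wells for no effect and unstimulated DMSO wells for full effect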
Peg3 promoter: inhibitors of Peg3 promoter; HeLa PEG-Prom luciferase reporter, luminescence, overnight; inhibition, % at 20 µM; AID 588405; 360,000 tested, 1.7% active;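 active = inhibition of at least 50% at 20 µM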
Shn3 3UTR inh: inhibitors of Schnurri-3 3'UTR reporter in osteoblasts; Clone20 osteoblast Shn3 3'UTR firefly luciferase, 24 h; inhibition, % at 12.5 µM; 360,000 tested, 0.52% active; AID 588674;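 active = mean inhibition of at least 75% with every replicate also reaching 75%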;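 also: 0% = median of neutral control wells and 100% = pilot-screen positive control compound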
Starred values were filed as active, the others as inactive; ? = inconclusive; · = no result shown. The list is not random: actives were taken first. Their share in the collection is about 2.9%.

SMILES	EBV LMP1 NFkB	KKLEB tox	HIF-2a block	CF NFkB inh	Peg3 promoter	Shn3 3UTR inh
CC(C)NC(=O)N(C)C[C@@H]1Oc2c(NC(=O)Nc3ccccc3)cccc2C(=O)N([C@H](C)CO)C[C@H]1C	-6	-6	10	5	-3	3
Cc1cc(NC(=O)CSc2nnc(-c3ccco3)n2C)no1	71*	4	1	-5	1	-2
Cc1noc(C)c1COc1ccc(C(=O)NCCc2ccccn2)cc1	3	11	-24	-19	-7	-10
O=C(Cn1cc(C(F)(F)F)cc(Cl)c1=O)NCCc1ccccc1	-10	16	16	11	1	96*
CC(C)(S)[C@@H](N)C(=O)O	55*	7	-3	8	11	74
CC1(C)CC(N2CCN(c3ccccc3)CC2)=CC(=[N+]2CCCC2)C1	7	-10	1	12	12	86*
CC(C)c1ccc(NC(=O)Nc2nc(C(N)c3ccccc3)cs2)cc1 (centres undefined)	·	-43	5	12	110*	93*
CC(=O)C1=C(C)NC(SCC(=O)c2cc(Cl)ccc2Cl)=C(C#N)C1c1ccco1 (centres undefined)	-20	-15	-3	8	27	81*
O=C1c2ccccc2C(=O)C1c1ccc2ccccc2n1	32	-68*	-25	-185	53*	27
CCC(c1nc2ccccc2[nH]1)n1c(=O)c(-c2cccnc2)nc2ccccc21 (centres undefined)	·	·	2	·	·	·
O=c1oc2ccccc2c(O)c1Cc1cc(Cl)c2cccnc2c1O	-2	-12	7	14	38	-1
CC(C)N1CCN(c2ccc(OCC3COC(Cn4cncn4)(c4ccc(Cl)cc4Cl)O3)cc2)CC1 (centres undefined)	-4	-5	6	6	47	95*
CC(CCc1ccccc1)NC(=O)CN1C(=O)NC2(CCCCC2)C1=O (centres undefined)	-7	0	19	3	5	12
Cc1nc2c(cnn2CCO)c(=O)[nH]1	0	14	8	-16	-5	5
CCC(C)[C@H]1CNCCN1CCC12CC3CC(CC(C3)C1)C2 (some centres undefined)	-22	-15	15	2	-16	-33
O=C(Nc1nc2c(F)cc(F)cc2s1)c1ccco1	-8	4	-210	-72	-315	-56
CC(C)[N+](C)(CCOC(=O)C1c2ccccc2Oc2ccccc21)C(C)C	81*	-35	17	12	-22	15
O=C(CSc1nc(C2CC2)nc2ccccc12)Nc1ccccc1N1CCOCC1	9	-20	36	35	39	14
Cc1ccc(C(=O)N/C(=C/c2ccco2)C(=O)OCN2C(=O)c3ccccc3C2=O)cc1	-5	1	8	-3	10	2
Cc1ccc(/C=C2\SC(=S)N(CCCC(=O)Nc3nccs3)C2=O)cc1	21	-4	48*	3	-15	15
CCC(C(=O)NCc1ccccc1)n1c(-c2cccs2)nc2ccccc21 (centres undefined)	·	·	12	·	·	·
COc1cc(O)c(C(=O)/C=C/c2ccccc2)c(OC)c1	-2	-8	-41	14	61*	-76
CCOC(=O)c1ccc(Nc2nc(C)cc(C)n2)cc1	-4	-10	-50	-7	-90	-52
COc1cc(NC(=O)c2cccc3c(-c4cccnc4)coc23)cc(OC)c1OC	·	-14	-24	10	99*	?
O=c1[nH]c(Nc2nc3ccccc3o2)nc2c1CCCC2	75*	21	-70	-22	58*	80
SMILES	EBV LMP1 NFkB	KKLEB tox	HIF-2a block	CF NFkB inh	Peg3 promoter	Shn3 3UTR inh
CC(=O)C1(C)CCC2C3C=C(C)C4=CC(=O)CCC4(C)C3CCC21C (centres undefined)	9	16	8	-1	3	87*
CC(C)C[C@H]1CN([C@@H](Cc2ccccc2)CN2CCC[C@@H]2CN2C(=O)C(=O)NC[C@@H]2Cc2ccccc2)C(=O)C(=O)N1CC1CCCCC1	·	-16	-76	42	29	14
COc1ccc(-c2noc(-c3ccccc3C(=O)N3CCOCC3)n2)cc1	2	-8	5	6	8	3
CN(C)CCCC1(c2ccc(F)cc2)OCc2cc(C#N)ccc21 (centres undefined)	54*	-6	-1	5	0	4
CC(c1ccccc1)c1nnc(NC(=O)Nc2ccccc2)s1 (centres undefined)	-13	1	-206	15	-57	1
Cc1ccc(-c2csc3nc4c5ccccc5c(NCCCN(C)C)nn4c(=O)c23)cc1	-35	-60*	-8	11	109*	25
CCN1/C(=C/c2ccc3ccccc3[n+]2CCCS(=O)(=O)[O-])C=Cc2cc(C)ccc21	13	-6	9	-7	11	12
O=C1C(C2=NC(C(=O)O)C3C(=O)N(c4ccc(Cl)cc4)C(=O)C23)=C(O)c2ccccc21 (centres undefined)	2	-5	1	16	0	-3
O=C1NC(=Nc2ccc(Cl)cc2)/C(=C/c2ccco2)S1	10	-18	-16	17	63*	-25
Cc1ccc(-c2cc(C(=O)N3CCN(c4ncccn4)CC3)c3cc(Br)ccc3n2)o1	-9	0	10	-8	52*	51
CCN1C(=O)CS/C1=N\S(=O)(=O)c1ccc(Cl)cc1	-18	-10	6	6	-14	8
O=C(O)c1cc(NC(=O)c2ccc(Cl)c([N+](=O)[O-])c2)cc(C(=O)O)c1	-18	13	13	-7	11	3
COCCN=c1scc(-c2ccco2)n1/N=C/c1ccc(O)c(O)c1O	-26	-5	6	-11	-18	46
CCOC(=O)c1cn2nc(Oc3ccccc3)ccc2n1	-14	3	-222	4	-209	-23
COc1ccc(/C=N/NC(=O)c2ccc(NS(=O)(=O)c3cccs3)cc2)cc1	-3	-8	-34	-48	104*	-7
CC1(C)C[C@H](O)[C@]2(CO)[C@H](O)C[C@]3(C)C(=CCC4[C@@]5(C)CC[C@H](O)C(C)(C)C5CC[C@]43C)[C@@H]2C1 (some centres undefined)	-5	-65*	12	69*	95*	35
C=CCn1cn[nH]c1=S	-3	16	6	-15	8	-22
CC(C)CN(C1CCS(=O)(=O)C1)S(=O)(=O)c1ccc(C(C)C)cc1 (centres undefined)	2	-1	1	2	9	9
Cc1cc(C)c(C(=O)CC(=O)c2cccnc2)c(C)c1	3	4	10	-6	11	28
NC(=O)CC(NC(=O)Cc1cccc2ccccc12)c1ccc(NCc2ccccc2)c([N+](=O)[O-])c1 (centres undefined)	-1	-17	3	-2	33	-7

High-throughput results as filed in PubChem BioAssay.
